The text below walks through data of PubChem BioAssay (NCI).

Each structure is given as a SMILES string. Compounds without any hit were thinned out: in the full panel of roughly 83,000, 20% have a hit.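 For each line, cells grew in 96-well plates with the test compound present at a single concentration for 48 hours.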 Unmarked numbers belong to inactive results. Calls of active or inactive are those of the source. The calls were made as follows: active = growth percent below 10; inactive = the rest.

What all share (assay): NCI-60 one-dose screen, 48 h (100 = growth as untreated, 0 = no growth, -100 = all killed)
Settings in all cases: 10 µM unless noted

Test [1] deals with HCT-15 colon.
The subject of test [2] is HT29 colon.
The test system of test [3] is SNB-75 CNS.
Test [4] concerns SNB-19 CNS.
Test [5] has as its system U251 CNS.
Test [6] relates to PC-3 prostate.
Test [7] deals with SK-MEL-5 melanoma.
Test [8] relates to UACC-62 melanoma.
Test [9] deals with LOX IMVI melanoma.
Test [10] has as its system SK-MEL-28 melanoma.

As for `c1cc(CNC23CC4CC(CC(C4)C2)C3)cc(C[N+](Cc2cccc(CNC34CC5CC(CC(C5)C3)C4)c2)(Cc2cccc(CNC34CC5CC(CC(C5)C3)C4)c2)Cc2cccc(CNC34CC5CC(CC(C5)C3)C4)c2)c1` (stereo not given), the growth in test [1] was 3.19% [42 µM] (active); in test [2], -5.66% [42 µM] (active); in test [3], 36.9% [42 µM]; in test [4], 31.2% [42 µM]; in test [5], 11.6% [42 µM]; in test [6], 43% [42 µM]. Moreover, the growth in test [7] is 23.1% [42 µM]; in test [8] it was 30.3% [42 µM]; in test [9] it was -4.47% [42 µM] (active); in test [10] it was 51.5% [42 µM].
Turning to `COc1cc(-c2cn(-c3ccc(Cl)c(Cl)c3)c(=O)[nH]2)cc(OC)c1OC`, the growth is 103% in test [1]; 102% in [2]; 104% in [3]; 81.6% in test [4]; 95.6% in test [5]; 104% in test [6]. The growth was 101% in test [7], 95.3% in test [8], 97.7% in test [9] and 110% in test [10].
As for `O=C(Nc1cc(Nc2ncccc2-c2ncnc3nc[nH]c23)ccc1F)c1cc(C(F)(F)F)cc(C(F)(F)F)c1`, the growth in test [1] was -67% (active); in [2], -23.8% (active); in test [3], -39.5% (active); in test [4], 13.7%; in [5], -12.1% (active); in test [6], -45.1% (active). For the same compound, the growth is -17.5% (active) in test [7], -23.6% (active) in test [8], -69.4% (active) in test [9] and -66.1% (active) in test [10].
Take `COc1ccc2oc(=O)cc(-c3c(C#N)c(N)n4nc(N)c(C#N)c4c3C#N)c2c1`: the growth in test [1] was 102%; in [2], 90.7%; in [3] it was 116%; in test [4] it was 112%; in [5], 101%; in test [6], 104%. Moreover, the growth in test [7] was 99%; in test [8], 107%; in test [9], 95%; in test [10], 107%.
As for `COc1cc(-c2csc(NC(=O)Nc3ccc(C(F)(F)F)cc3)n2)cc(OC)c1OC`, the growth is 10.6% in [1]; 3.06% (active) in [2]; -12.1% (active) in test [3]; 14.1% in [4]; 6.12% (active) in test [5]; 3.3% (active) in test [6]. The growth in test [7] is -54.7% (active); in [8], -0.579% (active); in [9], 4.24% (active); in test [10], 16.3%.
As for `O=C1Nc2ccc(Br)cc2/C1=N\N=C/c1cn(Cc2ccccc2)c2ccccc12`, the growth in test [1] was 103%; in test [2], 91%; in test [3], 84.7%; in [4], 98%; in [5] it was 94.6%; in [6] it was 75.1%. Further, the growth in test [7] was 97.2%; in test [8], 79.4%; in test [9], 98.1%; in [10], 105%.
As to `COc1cc(NC(=O)c2cc(O)c(C/C=C(\C)CCC=C(C)C)c(O)c2)cc2c1O[C@]1(C)CC[C@@H](O)C(C)(C)[C@H]1C2`, the growth in test [1] is 10.4%; in [2], 2.06% (active); in [3], 0.372% (active); in test [4], 8.74% (active); in [5], 0.579% (active); in test [6], 13.1%. Besides, the growth is -68.2% (active) in test [7], -4.89% (active) in [8], -65.8% (active) in [9] and 8.85% (active) in [10].
Take `COc1ccc(-c2nnc(N3CCN(C(=O)CN4CCN(c5ccccc5)CC4)CC3)nc2-c2ccc(OC)cc2)cc1`: the growth in test [1] is 18.5%; in test [2] it was 3.46% (active); in test [3], 49.9%; in [4], 53.5%; in [5], 37%; in test [6], 7.93% (active). In addition, the growth in test [7] was 8.21% (active); in [8] it was 52.1%; in test [9], 41.2%; in test [10], 56.5%.
With `COc1ccc2[nH]c(=O)c(/C=C/C(=O)c3ccccc3OC)cc2c1`, the growth in [1] was 11.3%; in test [2], 7.17% (active); in test [3] it was -11.5% (active); in [4], 17%; in test [5], 5.14% (active); in test [6] it was 22.1%. For the same compound, the growth was 25.2% in test [7], 25.7% in [8], 10.2% in test [9] and 50.5% in test [10].
As to `CC(=O)ON1CCCC(P(=O)(OCOC(=O)C(C)(C)C)OCOC(=O)C(C)(C)C)C1=O` (stereo not given), the growth in test [1] was 3.57% (active); in test [2] it was -4.49% (active); in test [3], 25.4%; in test [4], -7.66% (active); in test [5] it was -8.95% (active); in [6] it was 17.7%. Further, the growth in test [7] was -55.7% (active); in [8], -64.7% (active); in [9], 9.18% (active); in test [10] it was -46.9% (active).
For the compound `C[C@]12CC[C@@H]3c4ccc(O)cc4CC[C@H]3[C@@H]1C[C@H](O)C2`, the growth in [1] was 44.4%; in test [2], 94.1%; in [3], 84.2%; in [4], 66.2%; in test [5], 63.3%; in test [6], 80%. For the same compound, the growth in test [7] is 64.9%; in [8] it was 43.6%; in [9], 63.4%; in [10] it was 84.3%.
As to `COc1cc2c(cc1OCCCOc1cc3c(cc1OC)C(=O)N1CC(F)(F)C[C@H]1C=N3)N=C[C@@H]1CC(F)(F)CN1C2=O`, the growth was 94.4% in test [1]; 11.8% in test [2]; -8.01% (active) in test [3]; 24.3% in [4]; 18% in [5]; 3.21% (active) in test [6]. In addition, the growth in test [7] was -77.3% (active); in [8] it was -71.2% (active); in test [9], 16%; in test [10] it was -1.8% (active).
Regarding `OCCNc1nc(NCCO)nc(Nc2ccc(C3=NN(c4ccc(Cl)cc4)C(c4ccc(Cl)cc4)C3)cc2)n1` (stereo not given), the growth in test [1] is 48.4%; in test [2] it was 30.5%; in [3], 51.1%; in test [4] it was 78.1%; in test [5] it was 43%; in [6], 32.8%. The growth is 78.2% in test [7], 77.9% in test [8], 28.2% in test [9] and 54.4% in test [10].
